Assay outcomes as filed in PubChem BioAssay.
D2 PAM-1 – positive allosteric modulators of human D2 dopamine receptor; DiscoveRx D2 beta-arrestin cells, luminescence, 90 min; 100% = 57 uM dopamine signal; potentiation, % (test concentration not listed); actives 0.23% (n = 360,000); in the data active = potentiation above about 50%
Target sequence (P14416 whole entry, looked up): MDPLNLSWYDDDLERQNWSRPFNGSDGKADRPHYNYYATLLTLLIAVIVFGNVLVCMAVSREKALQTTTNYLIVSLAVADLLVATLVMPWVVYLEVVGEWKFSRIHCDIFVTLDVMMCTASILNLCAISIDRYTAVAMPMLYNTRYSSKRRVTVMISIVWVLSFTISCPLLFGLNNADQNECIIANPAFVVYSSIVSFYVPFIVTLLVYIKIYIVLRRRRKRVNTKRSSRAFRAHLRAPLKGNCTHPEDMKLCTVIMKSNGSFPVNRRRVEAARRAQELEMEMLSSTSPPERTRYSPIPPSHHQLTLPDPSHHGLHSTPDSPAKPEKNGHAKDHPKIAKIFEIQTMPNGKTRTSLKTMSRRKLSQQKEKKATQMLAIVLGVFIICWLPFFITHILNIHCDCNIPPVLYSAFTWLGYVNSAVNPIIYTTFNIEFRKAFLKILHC
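D2 cells co-treated with compound plus 50 nM dopamine (EC20) for 90 min at 37 deg C to detect potentiation. Beta-arrestin recruitment was read as enzyme-fragment luminescence after 1 h at ambient temperature. Full response was set by 57 uM dopamine.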
D2 ag-1 – agonists of human D2 dopamine receptor; HEK293 T-REx D2 cells, calcium flux agonist mode; activation, % at 2 µM; actives 0.53% (n = 340,000);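 active = activation over 3 SD above normal in the single-dose calcium agonist read, cut at about 30% in these data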; also: 0% is about no effect
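HEK293 Trex D2 cells, tetracycline-induced, o/n 30 C 5% CO2; no-wash Ca dye, RT 30–90 min; 10-cycle baseline, 23 nl cpd added, kinetic Ca read 180 s; agonist hits = positive Ca response.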
D2 antagonist – antagonists of human D2 dopamine receptor. P14416. HEK293 TREx D2 cells, calcium flux, dopamine EC80. inhibition, % at 10 µM. actives 2% (n = 340,000); in the data active = inhibition above about 30%; inactive = below that, where a call was filed; also: 0% is about no effect
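Overnight-induced (tetracycline, 30 C) HEK293 T-REx cells carrying force-coupled D2 receive a no-wash calcium dye, then compound, then EC80 dopamine at 180 s; signals are read kinetically throughout.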
D2 PAM-2 – positively modulates the human D2 dopamine receptor allosterically; P14416; HEK293 T-REx D2, calcium flux, EC20 dopamine potentiation; potentiation, % at 10 µM; actives 0.34% (n = 340,000);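 active = potentiation over 3 SD above the plate norm, cut at about 30% in these data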; also: 0% is about no effect
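Tetracycline-induced Hek293 Trex D2 cells, force-coupled to calcium, loaded with no-wash calcium dye. Compound added with 180 s kinetic read for agonism, then EC20 dopamine and a further 180 s read for potentiation.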
D2 ag-2 – agonists of human D2 dopamine receptor (beta-arrestin). activation, % (no concentration beside the values). actives 0.084% (n = 360,000). DiscoveRx PathHunter D2 beta-arrestin, luminescence, 90 min; 100% = 57 uM dopamine signal. P14416. AID 624465; in the data active = activation above about 40%
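Agonist mode: compounds alone added to overnight-plated D2 PathHunter cells for 90 min at 37 C, with 57 uM final dopamine (EC100) defining full response. Beta-arrestin recruitment detected by chemiluminescent reagent, read after 1 h at ambient temperature.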
D3 ag – confirmation of human D3 dopamine receptor agonists, beta-arrestin; AID 720506; actives 4% (n = 2,300); Potency, µM (doses to about 76.9 µM), for inactives: at the highest dose activation, usual class: activators; DiscoveRx D3 beta-arrestin cells, luminescence, 90 min; shares compounds with D2 ag-1;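 also: potency is read from the fitted curve at half-maximal effect; 100% = dopamine control response; nearly all actives have a fitted effect of over 70% in size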
D2 ag-3 – counter-screen for D3 agonists: human D2 dopamine receptor agonism | shares compounds with D2 ag-1 | DiscoveRx PathHunter D2 beta-arrestin, luminescence, 90 min; response scale: percent relative to full dopamine signal | Potency, µM (titrated, usually from 76.9 µM), for the others: top-dose activation, hits mostly activators | actives 5.9% (n = 2,300); also: potency is read from the fitted curve at half-maximal effect; % of control where 0% means no effect; nearly all actives have a fitted effect of over 70% in size
Starred values were filed as active, the others as inactive; . = not tested or not shown. The list is not random: actives were taken first. Their share in the collection is about 2.4%. Unless noted, calls follow the shape of the dose curve; as a rule, active = well fitted activation curve with a large enough effect; inconclusive = small, poorly fitted or top-dose-only effect; inactive = flat fitted curve, though single readings scatter.

SMILES	D2 PAM-1	D2 ag-1	D2 antagonist	D2 PAM-2	D2 ag-2	D3 ag	D2 ag-3
c1ccc(CCN2CN(CCCN3CCOCC3)c3nc4ccccc4n3C2)cc1	-4.2	55.7*	23.9	-7.5	0.3	-0.1%	0.7%
CC1CCN(S(=O)(=O)c2ccc3c(c2)CCN3C(=O)Nc2ccccc2Br)CC1	.	0.8	.	2.0	.	.	.
Fc1ccccc1N1CCN(CC2CCCCC2)CC1	-2.2	14.7	88.8*	-17.9	0.6	19.2%	22.8%
Cc1[nH]n(-c2ccccc2)c(=O)c1C1(C(F)(F)F)C(=O)N(c2ccc(F)cc2)C2=C1C(=O)CC(C)(C)C2 (stereo unspecified)	-14.9	4.9	11.2	-10.0	1.5	12.0%	-6.2%
Cc1ccc2[nH]cc(C(=O)CN3CCN(c4ccccn4)CC3)c2c1	-41.9	19.1	34.1*	-27.8	1.9	10.3%	3.9%
